The values that follow come from PubChem BioAssay AID686979 (National Center for Advancing Translational Sciences (NCATS), 2013).

The structures appear in SMILES notation. Among all 420,000 compounds or so, about 50,000 (12%) were called active. Entries that show only a call come without a potency. About 26% were inconclusive and are not listed. Calls come from the whole dose curve; as a rule, active = well fitted inhibition curve with a large enough effect; inconclusive = small, poorly fitted or top-dose-only effect; inactive = flat fitted curve, though single readings scatter. Only a selection was taken, and actives are over-represented in it overall.
Potency is the fitted concentration of half-maximal effect.

This assay is described as follows: qHTS for Inhibitors of human tyrosyl-DNA phosphodiesterase 1 (TDP1): qHTS in cells in presence of CPT. Note: nearly all actives have a fitted effect of over 55% in size. As to conditions: chicken DT40 Tdp1-/-;hTDP1 cells + 20 nM CPT, ATP luminescence, 48 h; series mostly up to 46.2 µM. The method in brief:
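Cell growth measured by CellTiter-Glo luminescence after a minimum 48 h, 37 C compound exposure with 20 nM CPT in Tdp1-knockout DT40 cells stably expressing hTDP1, seeded 400/well; qHTS titration format.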
Take `COc1cc(C(C(=O)NC2CCCC2)N(Cc2ccccc2)C(=O)c2snc(C(N)=O)c2N)ccc1O` (centres undefined): the Potency result was “inactive”. Take `CC(C)n1cnc2c(Nc3cccc(Cl)c3)nc(N(CCO)CCCO)nc21`: the Potency was 10.3 µM (active). Consider `NS(=O)(=O)c1ccc(Nc2nc(-c3ccccc3)cs2)cc1`, for which the Potency result is “inactive”.

With `CCn1ccnc1CN(C)Cc1nc(-c2ccc3c(c2)OCO3)no1`, the Potency result is “inactive”.

With `CC(C)CC1(C(=O)NCc2ccccn2)C=CCN1C(=O)c1ccccc1` (centres undefined), the Potency result was “inactive”. For `CCOc1ccccc1C1CC(c2ccc(Cl)cc2)Nc2nc(N)nn21` (centres undefined) the value was 18.4 µM (active); for `O=C(O)C(F)(F)C(NCc1ccccc1)c1ccccc1` (centres undefined), “inactive”; for `O=C(NCc1cccnc1)Nc1ccccc1F`, “inactive”.

In the case of `CC(C)(C)c1ccc(C(=O)NCCC(=O)NCc2ccco2)cc1`, the Potency entry was “inactive”.

In the case of `O=S1(=O)CC(N2CCN(c3ccccn3)CC2)CN1Cc1ccc(F)cc1` (centres undefined), the Potency entry is “inactive”. The result for `CC1=CC(C)(C)NC(=S)N1NC(=O)c1ccccc1Cl` reads “inactive”; that for `CC(=O)c1cccc(NC(=O)c2cc(C)nn2-c2ccccc2)c1`, “inactive”.

On to `O=C(NC1CCCC1)C1CC(=O)N(c2ccc(F)cc2)C1` (centres undefined), for which the Potency entry was “inactive”. For `CCC(=O)Nc1nnc(S(=O)(=O)N(CC(C)C)c2ccccc2)s1` the value was “inactive”; for `CCC1CCCCN1S(=O)(=O)Cc1ccccc1Cl` (centres undefined), “inactive”.

As for `S=C(NCc1ccco1)Nc1ccc2c(c1)OCCO2`, the Potency entry is “inactive”. As to `COc1ccc(N2CCN(CCNC(=O)Nc3cc(Cl)ccc3Cl)CC2)cc1`, the Potency result is “inactive”. Turning to `CCC1CN(S(=O)(=O)c2cc(-c3cc(C)no3)ccc2C)c2cc(C)ccc2O1` (centres undefined), the Potency was 20.6 µM (active). With `CCc1ccccc1N1C(=O)CN(S(=O)(=O)CC)CC1(C)C(=O)NC1CCCCC1` (centres undefined), the Potency result was “inactive”.

Turning to `COCCN1C=C2C(=O)C(C)(OC(=O)C3CCCC3)C(=O)C=C2C=C1c1ccsc1` (centres undefined), the Potency entry was “inactive”. For the compound `CC(OC(=O)CN1C(=O)C2CCCCC2C1=O)C(=O)Nc1ncc(Cl)cc1Cl` (centres undefined), the Potency entry was “inactive”.

In the case of `CCOc1ccc(/C(O)=C2/C(=O)C(=O)N(Cc3cccnc3)C2c2ccc(N(C)C)cc2)c(C)c1` (centres undefined), the Potency entry was “inactive”. The result for `COc1ccc(C)cc1NC(=S)N1CCOCC1` reads “inactive”; that for `CC(=O)N1c2ccc(S(=O)(=O)N3CCCC(C(=O)Nc4cccc(F)c4)C3)cc2CC1C` (centres undefined), 11.6 µM (active).

Regarding `Cc1cc(=O)oc(C)c1C(=O)NCc1ccc(F)cc1`, the Potency entry is “inactive”. Consider `O=C(O)C(=Cc1ccc([N+](=O)[O-])cc1)CCc1ccccc1`, for which the Potency entry was “inactive”. The result for `O=[N+]([O-])c1cc(S(=O)(=O)CCCN2CCOCC2)ccc1F` reads 20.6 µM (active); that for `O=[N+]([O-])c1ccc(CN2CC(N3CCC(c4ccccc4)CC3)CS2(=O)=O)cc1` (centres undefined), 18.4 µM (active); that for `COCCNC(=O)CCCN1C(=O)c2ccccc2Sc2ncccc21`, “inactive”. The result for `CC1Cc2[nH][nH]c(=O)c2C(C2CCCC2)O1` (centres undefined) reads “inactive”; that for `NNC(=O)CSc1nnc(-c2ccccc2)n1-c1ccccc1`, “inactive”; that for `COc1cccc(C(=O)NC(=O)Nc2nc(C)cc(C(F)(F)F)n2)c1`, “inactive”. On to `OC(CBr)C[n+]1cccc2cc(Br)ccc21` (centres undefined), for which the Potency is 4.47 µM (active). In the case of `CCCOC(=O)c1c(NC(=O)c2cc3nc(-c4ccc(OC)cc4)cc(C(F)(F)F)n3n2)sc2c1CCCC2`, the Potency entry is “inactive”. For `Cc1cccc(N2CCN(S(=O)(=O)c3ccc(-c4cc(C)no4)s3)CC2C)c1` (centres undefined) the value was “inactive”; for `Cn1c(=O)[nH]c2c(c(C(=O)O)nn2C)c1=O`, “inactive”; for `CN(C)C(CNC(=O)c1ccc(S(=O)(=O)NCc2ccco2)cc1)c1ccccc1` (centres undefined), “inactive”. For `CCOc1ccc(C(C)C)cc1S(=O)(=O)n1nc(C)cc1C` the value was 16.4 µM (active). The result for `Cc1c(C#N)c(NC(=O)c2ccccc2)n(Cc2ccccc2)c1C` reads “inactive”; that for `CC1=NNC(=O)C1Cc1c(Cl)cccc1Cl` (centres undefined), “inactive”; that for `CCc1noc(C)c1C(=O)N1CCCC(N2CCN(c3ccc(F)cc3)CC2)C1` (centres undefined), “inactive”. With `CCOC(=O)N1CCN(CC(=O)c2c(C)[nH]c3ccccc23)CC1`, the Potency is 18.4 µM (active). As to `COC(=O)c1cc(NC(=O)CCc2c(C)nc3c4c(C)cc(C)nc4nn3c2C)cc(C(=O)OC)c1`, the Potency result was “inactive”. On to `CCc1ccc(S(=O)(=O)Nc2ccc(C)c(NS(C)(=O)=O)c2)cc1`, for which the Potency result is “inactive”. As for `CCOc1ccc(CCNC(=O)c2ccc3c(c2)sc2nc(-c4ccc(F)cc4)cn23)cc1OCC`, the Potency is 7.31 µM (active).

With `Cc1ccc(COc2ccc(C(=O)NN)cc2)cc1`, the Potency result was “inactive”. With `O=CN1CCN(C(=O)c2ccc3c(c2)OCO3)CC1`, the Potency result is “inactive”. Take `O=C(CSc1nnnn1C1CCCC1)N1CCCCC1`: the Potency result is “inactive”. For `CC(=O)N1CCN(C(=O)c2cc(-c3ccc(Cl)s3)nc3ccccc23)CC1` the value was “inactive”; for `O=C(CCc1ccccc1)Nc1nn[nH]n1`, “inactive”; for `S=c1[nH]nc(-c2ccncc2)n1/N=C/c1ccccc1Cl`, “inactive”. In the case of `COc1cc(OC)cc(-c2c(C#Cc3ccsc3)c3cc(-c4ccc(SC)cc4)ccc3n2C)c1`, the Potency entry was “inactive”.

Regarding `COc1ccc(CC(N)C(=O)NC2C(O)[C@H](n3cnc4c(N(C)C)ncnc43)O[C@@H]2CO)cc1` (some centres undefined), the Potency is 17.6 µM (active). The result for `CCOC(=O)C(NC(=O)CC(C)C)(Nc1sc2c(c1C(N)=O)CCCC2)C(F)(F)F` (centres undefined) reads “inactive”; that for `C/C(=N\NC(=O)CNc1cccc2ccccc12)c1ccc(Br)s1`, 11.6 µM (active); that for `CC1=C(C(N)=O)C(c2ccc(F)cc2)n2nc(CCCO)nc2N1` (centres undefined), “inactive”. Regarding `COc1cc(C(=O)OCC(=O)NC23CC4CC(CC(C4)C2)C3)cc(OC)c1OC`, the Potency was 29.1 µM (active). The result for `CS(=O)(=O)N1CCN(c2cccc(Cl)n2)CC1` reads “inactive”. For `O=c1c2ccccc2nc2n1C(CSc1ccc(F)cc1)CN2` (centres undefined) the value was “inactive”; for `CC1(Oc2ccccc2-c2ccno2)CCN(Cc2ccc(-c3ccccc3)o2)C1` (centres undefined), 25.9 µM (active); for `CC(=O)Nc1ccc(S(=O)(=O)Oc2ccc(/C=N/N=C3/NC(=O)C(CC(=O)O)S3)cc2)cc1` (centres undefined), “inactive”. For `CCn1c(CNC(=O)c2ccc(OC)c(OC)c2)nnc1SCC(=O)Nc1ccccc1` the value was “inactive”; for `CCc1ccc(NC(=O)Cn2nc(C)c([N+](=O)[O-])c2C)cc1`, “inactive”; for `NS(=O)(=O)c1ccc(NC(=O)COC(=O)c2cc3ccccc3oc2=O)cc1`, “inactive”.

With `COc1ccc(Cl)cc1NC(=O)CSc1nc2ccccc2c2nc(-c3ccccc3)nn12`, the Potency entry is “inactive”.

Turning to `O=C(O)CSc1ccc(S(=O)(=O)N2CCCC2)cn1`, the Potency entry is “inactive”. For `N#CC1=C(N)Oc2cc(N)ccc2C1c1ccccc1` (centres undefined) the value was 23.1 µM (active). For `Cc1ccc2c(c1)C1CN(C)CCC1N2C(=S)Nc1ccc(OC(F)F)cc1` (centres undefined) the value was “inactive”; for `CCCCOCCCNC(=O)C[C@@H]1C[C@@]2(C(=O)OCC)CCCC=C2N(CCC2=CCCCC2)C1=O`, 13 µM (active). On to `COCC(=O)Nc1c(I)c(C(=O)NCC(O)CO)c(I)c(C(=O)N(C)CC(O)CO)c1I` (centres undefined), for which the Potency entry is “inactive”. The result for `CN(C(=O)CN1C(=O)CCSc2ccc(S(=O)(=O)N3CCCC3)cc21)c1ccccc1` reads “inactive”; that for `CCCCNC(=O)c1ccc(-n2c(=S)[nH]c3ccccc3c2=O)cc1`, “inactive”; that for `Cc1ccccc1C1=NC(C(F)(F)F)(C(F)(F)F)c2c(n(-c3ccc(F)cc3)c(=O)[nH]c2=O)N1`, 18.4 µM (active).

As to `Cc1ccc(S(=O)(=O)N(CC(O)CN2C(=O)NC(C)(C)C2=O)c2cccc([N+](=O)[O-])c2)cc1` (centres undefined), the Potency result is “inactive”. Turning to `CC(=O)NC1CCN(CC(=O)Nc2nccs2)CC1`, the Potency result was “inactive”.

On to `COc1cc(OC)cc(C(=O)NCC(=O)OCC(=O)NC(C)CCc2ccccc2)c1` (centres undefined), for which the Potency entry is “inactive”. The result for `CC(=O)c1ccc(S(=O)(=O)NCCC(=O)N2CCN(c3ccccn3)CC2)cc1` reads “inactive”. The result for `COCCNc1ncnc2ccc(-c3ccccc3CN(C)C)cc12` reads “inactive”. For `COc1cc(OC)c(S(=O)(=O)Nc2ccccc2C(=O)O)cc1S(=O)(=O)Nc1ccccc1C(=O)O` the value was “inactive”; for `CC1(c2ccccc2)NC(=O)N(CC(=O)Nc2cc(Cl)ccc2N2CCOCC2)C1=O` (centres undefined), “inactive”. On to `N#C/C(=C/c1ccc(Cl)cc1)NC(=O)c1ccccc1`, for which the Potency entry is “inactive”. With `CN(CC(=O)NCc1ccncc1)S(=O)(=O)c1ccc(Br)cc1`, the Potency result was “inactive”. Regarding `O=C(Nc1cc(-c2nn(CC(=O)N3CCCCC3)c(=O)c3ccccc23)ccc1N1CCOCC1)c1ccc(Cl)cc1`, the Potency entry was “inactive”.

Turning to `Cc1ccc(NC(=O)CCC(=O)c2ccc(Br)cc2)cc1`, the Potency result is “inactive”. For `COc1ccc(NC(=O)C2COc3ccccc3O2)cc1` (centres undefined) the value was “inactive”; for `O=C(NCCCn1ccnc1)C(=O)c1cn(CC(=O)N2CCCCCC2)c2ccccc12`, “inactive”. For `COc1ccc(C(=O)Nc2cccc(NC(=O)c3ccc(OC)cc3OC)n2)c(OC)c1` the value was 20.6 µM (active); for `CCN(CC)CC(=O)Nc1nn(-c2ccccc2)nc1C(N)=O`, “inactive”.

As to `COc1ccc(S(=O)(=O)NCC(c2ccc(C)cc2)N2CCN(C)CC2)cc1OC` (centres undefined), the Potency result was “inactive”.

Consider `CCn1c(C(C)NC(=O)c2ccc(C)cc2)n[nH]c1=S` (centres undefined), for which the Potency entry was “inactive”. Take `CCOC(=O)c1ccc(NC(=O)CSc2nnc(COc3ccccc3OC)n2C)cc1`: the Potency result was “inactive”.

In the case of `O=C(NC1CCCCC1)C1c2ccccc2C(=O)N1Cc1ccco1` (centres undefined), the Potency entry was “inactive”. For `O=C(COc1coc(CN2CCN(c3ccccc3)CC2)cc1=O)N1CCc2ccccc21` the value was “inactive”; for `CCCCN(CC)C(=O)c1c[nH]c2ccc(S(=O)(=O)Nc3cccc(OC)c3)cc2c1=O`, “inactive”; for `CC(=O)Nc1sc2c(c1C(c1cccc(F)c1)N1CCN(CCO)CC1)CCCC2` (centres undefined), 23.1 µM (active). For `CSc1ccc(NC(=O)/C=C/C(=O)O)cc1` the value was “inactive”; for `COc1ccc(OC)c(NC(=O)C2CCN(S(=O)(=O)c3ccc(C)cc3)CC2)c1`, “inactive”; for `Cc1ccc2c(C)c(C(=O)N3CCN(c4ccncc4)CC3)oc2c1C`, 23.1 µM (active).

Take `O=C(NCc1ccccn1)Nc1ccc(Cl)cc1`: the Potency result was “inactive”. The result for `CCOC(=O)C1(Cc2ccccc2C)CCCN(S(C)(=O)=O)C1` (centres undefined) reads “inactive”; that for `Cc1ccc(CNC(=O)COc2ccc3c(c2)CCC3)cc1`, “inactive”; that for `CC(=O)N1CCc2cc(Br)cc(S(=O)(=O)CCC(=O)Nc3c(C)n(C)n(-c4ccccc4)c3=O)c21`, “inactive”. For `CCOC(=O)C1CCCN(C(=O)c2ccc(-n3ccc4ccccc43)s2)C1` (centres undefined) the value was 18.4 µM (active); for `CC(C)Cc1nnc(NC(=O)CCNC(=O)c2ccccc2Cl)s1`, “inactive”.
